Shown are actives, neighbours in structure and some others; about 14% of the full set was active somewhere.
CHX counter – counter-screen hit for Shiga toxin inhibitors, cycloheximide; cell reporter, cycloheximide protein synthesis inhibition counterscreen; max response, %; hit rate 12% among 300,000; AID 2314; in the data active = max response mostly above about 13%, no sharp cut-off; inactive = mostly below about 14%; also: read at 38.3 µM for the half of the compounds with a filed dose
FBPA Giardia inh – Giardia lamblia aldolase inhibition | A8B2U2 | purified Giardia FBPA | Potency, µM (highest dose often 59.6 µM), actives largely listed as inhibitors | hit rate 0.71% among 290,000; also: nearly all actives have a fitted effect of over 55% in size
Target sequence (A8B2U2 whole entry, looked up): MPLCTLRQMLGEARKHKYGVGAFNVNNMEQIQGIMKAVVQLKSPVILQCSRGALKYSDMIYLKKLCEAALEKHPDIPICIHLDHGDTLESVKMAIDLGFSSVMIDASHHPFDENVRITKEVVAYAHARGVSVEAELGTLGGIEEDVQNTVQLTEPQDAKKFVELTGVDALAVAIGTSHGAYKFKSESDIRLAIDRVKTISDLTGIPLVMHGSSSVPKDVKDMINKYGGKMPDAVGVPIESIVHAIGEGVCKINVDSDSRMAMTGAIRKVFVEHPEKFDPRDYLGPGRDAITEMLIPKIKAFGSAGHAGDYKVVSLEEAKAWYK
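40 nM FBPA preincubated 10 min at RT with compound (up to 57.5 uM final), then substrate plus GAPDH/TPI/NAD/arsenate coupling and diaphorase/resazurin added. Fluorescence read after 20 min at RT, 525/598 nm.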
Shiga toxin inh – Shiga toxin inhibition | hit rate 9.2% among 290,000 | inhibition, % at 38.7 µM | Vero cells, Shiga toxin protein synthesis inhibition reporter; in the data active = inhibition mostly above about 28%, no sharp cut-off; inactive = mostly below about 43%
LmPK inhibitor – LmPK (Leishmania mexicana) enzyme inhibition; Q27686; purified LmPK, Kinase-Glo ATP luminescence, 1 h; Potency, µM (doses to about 57.5 µM), hits mostly inhibitors; hit rate 0.37% among 290,000; AID 1721
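Screened at intermediate enzyme activity to detect both inhibitors and activators: LmPK at 0.1 nM, with a 0.5 nM enzyme column as activation reference. PEP 0.5 mM, ADP 0.1 mM; ATP detected by luminescence after 1 h.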
NS1 inh – influenza NS1 inhibition | Potency, µM (series often up to 46.1 µM) | hit rate 0.4% among 270,000 | AID 2326; calls by dose curve; also: actives are rising curves; nearly all actives have a fitted effect of over 50% in size
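S. cerevisiae expressing influenza A NS1, grown in glucose, washed, then diluted 1:100 into pH 6.0 -URA galactose medium with 23 nl compound. Growth recovery read as OD600; NS1-free strain serves as control.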
Hits are given with their value; . = inactive; ? = inconclusive; / = no result given; [ ] = remark or other dose. Unless noted, calls follow the shape of the dose curve; as a rule, active = well fitted curve in the direction sought with a large enough effect; inconclusive = small, poorly fitted or top-dose-only effect, or another doubt; inactive = no such curve, though single readings can be large; an effect the other way counts as inactive or inconclusive.

SMILES	CHX counter	FBPA Giardia inh	Shiga toxin inh	LmPK inhibitor	NS1 inh
Cc1ccc(Nc2nc(CSc3nnc(-c4ccncc4)n3C)cs2)cc1	25	.	54	.	.
CN1CCc2c(sc(NC(=O)C3COc4ccccc4O3)c2C(N)=O)C1 (configuration not stated)	22	.	.	.	.
Cc1ccc(NC(=O)CC2CCCC2)c(Br)c1	42.4	/	93.0	.	.
Cc1cccc(C(=O)O/N=C(\N)Cc2cccc3ccccc23)c1	.	.	.	.	.
NC(=S)N/N=C/c1cccc(/C=N/NC(N)=S)c1	.	?	.	.	.
CCNc1ncc2nc(-c3cccs3)c(=O)n(C)c2n1	/	.	/	/	/
CCCCOc1ccc(N(CC(=O)NCc2ccccc2)C(=O)c2csnn2)cc1	.	.	30	.	.
Cc1ccccc1OCC(=O)Nc1ccc2c(c1)OCCO2	51.1	.	107.9	.	.
Cc1onc(-c2c(F)cccc2Cl)c1C(=O)Nc1cccc(S(=O)(=O)NCc2ccco2)c1	38	.	59	.[11.5 µM]	/
O=C(/C=C/c1ccc(Br)cc1)c1ccc(NC(=O)c2ccco2)cc1	27.1	.	.	.	.
CC(C)=CC(=O)OCC(=O)Nc1cc(C)cc(C)c1	.	.	.	.	.
Clc1ccc2nc(-c3ccccc3)c(CN3CCOCC3)n2c1	.	.	.	.	.
C/C(=N\NC(=O)c1ccccn1)c1ccc(Cl)cc1	33	.	53	?	.
Oc1ccc(N=Nc2nc(-c3ccccc3)c(-c3ccccc3)[nH]2)cc1	.	.	.	.	.
Cc1ccc2[nH]c3nc(SCCN4CCOCC4)nnc3c2c1	28	.	86	.	.
Cn1cc(SCC(=O)Nc2nccs2)c2ccccc21	40	.	83	.	.
Cc1cc(N2CCN(C)CC2)nc(-c2ccccc2O)n1	.	.	.	.	.
S=C(Nc1ccccc1Cl)N1CCCCCC1	.	.	.	.	/
CCN1CCc2c(sc(NC(=O)C3COc4ccccc4O3)c2C(N)=O)C1 (configuration not stated)	19	.	.	.	.
O=C(NCc1cccnc1)Nc1ccc(Cl)c(Cl)c1	26	.	59	.	.
NS(=O)(=O)c1ccc(N/C=C/C(=O)c2ccc(Br)cc2)cc1	61.4	.	77.1	.	.
O=C(Nc1ccc2c(c1)OCO2)c1noc2c1CCCC2	33	.	53	.	.
Cc1ccccc1NC(=O)c1c(C)nn(-c2ccccc2)c1Cl	37.8	.	68.6	.	.
CCCCCCNC(=O)c1cn(CC)c2cc(N3CCN(C)CC3)c(F)cc2c1=O	.	.	.	.	.
C=CCn1cccc(C(=O)Nc2ccc(N(C)C)cc2)c1=O	38.6	.	89.9	.	.
SMILES	CHX counter	FBPA Giardia inh	Shiga toxin inh	LmPK inhibitor	NS1 inh
O=c1c2c3c(sc2nc2n1CCCC2)CCCCC3	43.8	.	.	.	.
CCOCC(=O)Nc1ccc(-c2cn3cccnc3n2)cc1	.	.	.	.	.
CCN=c1scc(C)n1/N=C/c1ccsc1	47	.	104	.	.
CC1(OC(=O)c2ccc(Cl)nc2)C(=O)C=c2cc(-c3ccsc3)ncc2=C1OC(=O)C1CCCC1 (configuration not stated)	/	.[12.9 µM]	/	.[11.5 µM]	/
C=CCn1c(C)cc(C2=NNC(=Nc3ccc(C)cc3)SC2)c1C	.	.	.	.	/
CCOC(=O)/C(C#N)=C/Nc1ccccc1OC	25	.	43	.	.
CC(=O)c1ccc2c(c1)N(C)c1ccccc1S2	15	.	15	.	.
N#C/C(=C\c1ccc(O)cc1)C(=O)NCc1ccccc1	.	.	.	.	.
C=CCSc1ncc(-c2ccccc2)cn1	35	.	63	.	/
COc1cc(C(=O)O/N=C(\N)c2ccncc2)cc(OC)c1OC	.	.	.	.	.
Cc1cccc(-c2nc3ccccc3c(=O)[nH]2)c1	23.5	.	73.2	.	.
Cc1cccc(/C=N/Nc2ccc3ccccc3n2)c1	.	.	.	?	/
CN1CCc2c(sc(NC(=O)c3ccc4ccccc4c3)c2C(N)=O)C1	49	/	92	.	.
CCC1(COC(=O)Nc2cccc(Cl)c2)COC1	22	.	.	.	.
CC(=O)Nc1ccc2nc(-c3cccs3)[nH]c2c1	26.7	.	68.3	.	.
O=c1ccc2c(OCCCCOc3ccccc3)c3ccoc3cc2o1	.	.	.	/	/
CN1CCN(CCCNC(=O)c2ccc3c(Cl)c4c(nc3c2)CCCC4)CC1	.	/	.	.	.
COc1ccc(C(=O)N/C(=C\c2cn(S(=O)(=O)N(C)C)c3ccccc23)C(=O)NCCCN2CCOCC2)cc1	.	.	.	.	.
Cc1cccc(C(=O)NNC(=O)c2ccc(-c3ccccc3)cc2)c1	.	.	.	.	.
CSc1n[nH]c(-c2ccc(C(F)(F)F)cc2)n1	41	.	107	.	.
COC(=O)c1ccc(C(NC(=O)OCc2ccccc2)/C(F)=C/[C@@H](C)C(=O)Nc2ccc(OC)cc2)cc1 (some centres not stated)	/	.	/	/	/
O=C(Nc1ccccc1)N1CC[C@@]2(CCCN(C(=O)c3ccncc3)C2)C1	/	.	/	/	/
Cc1cccc(-c2nnc(-c3ccccc3)o2)c1	33.4	.	55.6	?	.
CCCC/C=C/C(NC(=O)OCc1ccccc1Cl)c1ccccc1 (configuration not stated)	/	.	/	/	/
CCC(C(=O)Nc1cccnc1)n1c(=O)[nH]c2ccccc2c1=O (configuration not stated)	.	.	.	.	.
SMILES	CHX counter	FBPA Giardia inh	Shiga toxin inh	LmPK inhibitor	NS1 inh
CSc1ccc(Cc2ccc(Cl)cc2Cl)nn1	22	.	.	.	.
CCOC(=O)c1ccc(NC(=S)N2CCCC(C(=O)N3CCCC3)C2)cc1 (configuration not stated)	.	/	.	.	.
CC(=O)NC(=S)Nc1ccc(NC(=S)NC(=O)/C=C/c2ccco2)cc1	.	.	.	.	.
COc1cc(/C=C(\C#N)C(=O)Nc2cccc3ncccc23)ccc1O	.	.	.	.	.
CN1CCN(C(=O)/C(=C/c2cn(S(=O)(=O)N(C)C)c3ccccc23)NC(=O)c2ccccc2F)CC1	.	/	.	.	.
O=C(Nc1ccc(C(=O)O)cc1)/C(=C\c1ccc2c(c1)OCO2)NC(=O)c1ccc(Br)cc1	38.7	.	.	.	.
O=C(NCC(=O)N1CCN(c2ccccc2O)CC1)c1ccccc1	44	.	77	.	.
O=C1CC(C(F)(F)C(F)(F)C(F)(F)F)=Nc2ccccc2N1	.	.	.	.	.
Cc1cc(/C=C(\C#N)C(=O)NC2CCCCCC2)c(C)[nH]1	35	.	.	.	.
Cn1nnc(NC(=S)NC(=O)c2cccc3ccccc23)n1	.	/	.	.	.
O=C(NCCCn1ccnc1)C1CCN(S(=O)(=O)c2ccc(F)cc2)CC1	.	.	.	.	.
N#C/C(=C\c1ccc(OCc2ccccc2)cc1)C(=O)Nc1nc2c(s1)CCN(Cc1ccccc1)C2	20.4	.	.	.	.
